Here are results for 4 compounds from PubChem BioAssay (NCI).

Test [1] in a line: NCI Yeast Anticancer Drug Screen. Data for the rad50 strain (AID 155).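 Further: 0% = growth of vehicle-only cultures of the same strain.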 The note with it: S. cerevisiae rad50 strain growth inhibition, active compounds read high. In short, it runs like this: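 Cells are treated with compound, grown, and their growth is then scored against vehicle-only cultures of the same repair-deficient yeast strain.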
The nature of test [2]: NCI Yeast Anticancer Drug Screen. Data for the mec2-1 strain (AID 157). As to conditions: S. cerevisiae mec2-1 strain, active compounds read high. In short, it runs like this: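 mec2-1 yeast strain, carrying an alteration in DNA damage repair or cell cycle control, was exposed to compounds; growth inhibition was measured relative to vehicle-treated controls.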
The nature of test [3]: NCI Yeast Anticancer Drug Screen. Data for the sgs1 mgt1 strain (AID 161).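 Further: 0% = growth of cultures given vehicle only.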 As to conditions: S. cerevisiae sgs1 mgt1 strain, active compounds read high. In short, it runs like this:
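Compounds are added to genetically altered yeast, and growth is compared with cultures given vehicle alone to give percent inhibition.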

Test [4] in a line: NCI Yeast Anticancer Drug Screen. Data for the cln2 rad14 strain (AID 165).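 Further: 0% = growth equal to vehicle treated cultures.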 As to conditions: S. cerevisiae cln2 rad14 strain, active compounds read high. Put shortly:
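Yeast carrying cln2 and rad14 alterations (cell cycle control and DNA damage repair) were exposed to compounds. Growth inhibition was measured against vehicle-treated controls.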

The nature of test [5]: NCI Yeast Anticancer Drug Screen. Data for the mlh1 rad18 strain (AID 175). The note with it: S. cerevisiae mlh1 rad18 strain growth inhibition, active compounds read high. Put shortly:
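Growth inhibition of the yeast strain was measured after compound exposure and expressed relative to vehicle-treated controls. The strain carries defined defects in DNA damage repair.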

A short description of test [6]: NCI Yeast Anticancer Drug Screen. Data for the bub3 strain (AID 167). As to conditions: S. cerevisiae bub3 mutant strain, active compounds read high. In short, it runs like this:
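Part of a panel of yeast mutants defective in DNA damage repair or cell cycle regulation. Each strain is grown with compound, and inhibition is calculated relative to solvent-treated cultures.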

Where [7] appears, read: at 5.0 µM (retest, dose inferred, filed as 0.5).
Where [8] appears, read: at 50.0 µM (retest, dose inferred, filed as 5.0).

SMILES strings stand for the structures. This is part of a sample that, as a whole, favours compounds with a hit. Of some 79,000 tested, about 15% had one in any assay. A number with no mark means an inactive call. The source made the active and inactive calls. No stated cut-off is given here; in the data, active means growth inhibition above about 70%; inactive means the rest.

Take `Cc1cc(Br)c2ccccc2c1N`: the growth inhibition is 1% in test [1] (setting [7]); 69% in test [1] (setting [8]); 88.3% (active) in test [1] (at 50.0 µM); 2% in test [2] (setting [7]); 39% in test [2] (setting [8]); 54.2% in test [2] (at 50.0 µM). Besides, the growth inhibition was 0% in test [3] (setting [7]); 74% (active) in test [3] (setting [8]); 94.2% (active) in test [3] (at 50.0 µM); -1% in test [4] (setting [7]); 42% in test [4] (setting [8]); 84.8% (active) in test [4] (at 50.0 µM). Further, the growth inhibition in test [5] (setting [7]) is -3%; in test [5] (setting [8]), 44%; in test [5] (at 50.0 µM), 90.2% (active).

For `CC(C)c1cc2c(cc1O)C(O)C1(O)CCCC(C)(C)[C@H]1CC2` (stereo not given in full), the growth inhibition in test [1] (setting [7]) was -6%; in test [1] (setting [8]) it was 99% (active); in test [1] (at 50.0 µM), 91.4% (active); in test [2] (setting [7]) it was -1%; in test [2] (setting [8]) it was 100% (active); in test [2] (at 50.0 µM) it was 93.7% (active). Also, the growth inhibition in test [4] (setting [7]) is -11%; in test [4] (setting [8]), 99% (active); in test [4] (at 50.0 µM), 91.6% (active); in test [6] (setting [7]) it was 6%; in test [6] (setting [8]) it was 99% (active); in test [6] (at 50.0 µM), 93% (active). In addition, the growth inhibition was -3% in test [5] (setting [7]), 99% (active) in test [5] (setting [8]) and 91.8% (active) in test [5] (at 50.0 µM).

As for `Nc1c(/C=C/c2cc3ccc(C4=NCCN4)cc3[nH]2)[nH]c2cc(C3=NCCN3)ccc12`, the growth inhibition was 78% (active) in test [1] (setting [7]); 97% (active) in test [1] (setting [8]); 89.3% (active) in test [1] (at 50.0 µM); 41% in test [2] (setting [7]); 96% (active) in test [2] (setting [8]); 89% (active) in test [2] (at 50.0 µM). Besides, the growth inhibition in test [3] (setting [7]) is 36%; in test [3] (setting [8]), 94% (active); in test [3] (at 50.0 µM), 89.2% (active); in test [6] (setting [7]) it was 42%; in test [6] (setting [8]) it was 92% (active); in test [6] (at 50.0 µM), 86.5% (active). The results for the growth inhibition in test [5] (setting [7]), in test [5] (setting [8]) and in test [5] (at 50.0 µM) were 36%, 96% (active) and 90.5% (active), respectively.

As for `O=C1CC(c2ccccc2)NN1` (stereo not given), the growth inhibition is -108% in test [1] (setting [7]); 92% (active) in test [1] (setting [8]); 90.9% (active) in test [1] (at 50.0 µM); -42% in test [2] (setting [7]); 94% (active) in test [2] (setting [8]); 90.5% (active) in test [2] (at 50.0 µM). Moreover, the growth inhibition was -62% in test [4] (setting [7]); 93% (active) in test [4] (setting [8]); 87.8% (active) in test [4] (at 50.0 µM); -71% in test [6] (setting [7]); 87% (active) in test [6] (setting [8]); 88.2% (active) in test [6] (at 50.0 µM). Also, the growth inhibition is -114% in test [5] (setting [7]), 93% (active) in test [5] (setting [8]) and 86.5% (active) in test [5] (at 50.0 µM).
